GALK inh: inhibitors of human galactokinase (GALK). 44,000 tested, under 10 active. Potency, µM (titrated, usually from 57.5 µM), for the others: at the highest dose activity, negative = inhibition, actives largely listed as inhibitors. AID 1347072. recombinant GALK, Kinase-Glo ATP luminescence, 1 h;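 note: plate controls were full GALK reaction for no effect and reaction lacking GALK for full effect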
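5 nM GALK; 35 uM ATP; 100 uM D-galactose; 20 mM HEPES pH 8.0, 5 mM MgCl2, 60 mM NaCl, 1 mM DTT, 0.01% BSA; 1 h RT; Kinase-Glo Plus luminescence.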
NTMT1 inh: NTMT1 methyltransferase inhibition; Q9BV86; 59,000 compounds, 2.5% hits; Potency, µM (highest dose often 114 µM), for the others: top-dose activity change, negative = inhibition, most hits filed as inhibitors; NTMT1 MTase-Glo SAH luminescence, purified enzyme;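 note: potency is the fitted concentration of half-maximal effect; plate controls were DMSO vehicle for no effect and no enzyme for full effect; nearly all actives have a fitted effect of over 65% in size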
Target sequence (Q9BV86 whole entry, looked up): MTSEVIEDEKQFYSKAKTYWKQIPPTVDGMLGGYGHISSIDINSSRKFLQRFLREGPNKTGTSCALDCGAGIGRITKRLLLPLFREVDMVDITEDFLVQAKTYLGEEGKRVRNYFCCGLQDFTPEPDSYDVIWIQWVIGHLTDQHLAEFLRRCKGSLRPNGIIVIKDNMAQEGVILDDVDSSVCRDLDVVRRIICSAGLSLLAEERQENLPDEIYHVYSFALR
TSG101-PTAP inh: inhibitors of HIV-1 PTAP binding to human TSG101, validation | Q99816 | Fluorescence polarization, FITC-PTAP peptide/Tsg101, 20 min | Potency, µM (series often up to 115 µM), actives largely listed as inhibitors | 44,000 tested, under 10 active | AID 1347069; note: potency is the fitted concentration of half-maximal effect; 0% is about no effect
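The Tsg101 binding domain, at 10 uM final, is mixed with compound and a FITC peptide bearing the PTAP motif (50 nM final). After 20 min at r.t., polarization is measured; actives defined by CRC class, efficacy cut-off 60% inhibition.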
FH mod: Identification of activators of human fumarate hydratase by quantitative high-throughput screening; Fumarate hydratase, mitochondrial (Homo sapiens), P07954; FH coupled MDH/diaphorase resazurin fluorescence, 15 min; Potency, µM (top dose mostly 79.9 µM), without a hit: at the highest dose activity change, negative = inhibition, hits mostly inhibitors; 54,000 compounds, 0.22% hits; note: potency is the fitted concentration of half-maximal effect; % is set by controls: 0 for no effect and ±100 for the full control effect; the screen sought activators but most active calls are inhibition curves; nearly all actives have a fitted effect of over 45% in size
Target sequence (P07954 whole entry, looked up): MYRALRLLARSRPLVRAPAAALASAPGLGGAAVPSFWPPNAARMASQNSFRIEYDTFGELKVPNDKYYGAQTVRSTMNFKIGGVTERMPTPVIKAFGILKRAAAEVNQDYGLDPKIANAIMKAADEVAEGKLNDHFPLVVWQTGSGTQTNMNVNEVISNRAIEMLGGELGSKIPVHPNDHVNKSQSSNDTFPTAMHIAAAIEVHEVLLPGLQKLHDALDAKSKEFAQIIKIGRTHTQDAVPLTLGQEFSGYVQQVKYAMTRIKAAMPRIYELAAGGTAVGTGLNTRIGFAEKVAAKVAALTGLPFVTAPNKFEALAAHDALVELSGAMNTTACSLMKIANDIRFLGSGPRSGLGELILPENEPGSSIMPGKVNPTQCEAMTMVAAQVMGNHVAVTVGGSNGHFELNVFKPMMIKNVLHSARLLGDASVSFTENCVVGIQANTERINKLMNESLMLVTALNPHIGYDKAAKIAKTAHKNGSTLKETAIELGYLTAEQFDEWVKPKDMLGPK
B2AR arrestin ag: beta-arrestin recruitment by human beta2-adrenergic receptor ligands; HTLA Tango cells, beta-arrestin recruitment, luciferase luminescence, 18 h; Potency, µM (top dose mostly 46.1 µM), most hits filed as activators; P07550; 44,000 tested, under 10 active;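 note: potency is the fitted concentration of half-maximal effect; 0% = DMSO and full agonism = EC100 isoproterenol or metaproterenol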
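Receptor–beta-arrestin recruitment read by tTA-responsive luciferase: compound titrations (up to 46 µM) incubated 18 h with Tango cells, then luminescent substrate 15 min at room temperature. Concentration-response fits classified by r2, efficacy and activity.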
GALC G270D act: enhancers of human galactocerebrosidase G270D mutant activity in cells | P54803 | 145M-Twi-hGALC-G270D cells (Twitcher mouse brain line with human GALC G270D), HMU-beta-Gal fluorescence, 48 h | Potency, µM (highest dose often 57.5 µM), most hits filed as activators | 45,000 compounds, 0.1% hits; note: potency is the fitted concentration of half-maximal effect; 0% is about no effect; nearly all actives have a fitted effect of over 65% in size
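Live 145M-Twi cells (Twitcher mouse brain-derived, GALC-null) stably expressing human GALC-G270D, with a wild-type GALC line, were compound-treated. Residual GALC activity was then read as fluorescence from 0.1 mM final HMU-β-gal at pH 5.2; higher signal means activation.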
Numbers without * were called inactive; i = inactive; ? = inconclusive; . = no result given; ! = not active in a repeat; [ ] = dose if it differs, or a comment. The sample as a whole holds a higher share of hits than the screen did. Calls come from the whole dose curve; as a rule, active = well fitted curve in the direction sought with a large enough effect; inconclusive = small, poorly fitted or top-dose-only effect, or another doubt; inactive = no such curve, though single readings can be large; an effect the other way counts as inactive or inconclusive.

SMILES | GALK inh | NTMT1 inh | TSG101-PTAP inh | FH mod | B2AR arrestin ag | GALC G270D act
O=C1NC(=O)C(c2c[nH]c3ccccc23)=C1c1c[nH]c2ccccc12 | . | 11µM* | . | -25% | . | .
C=C1CCC2C(C)(CO[C@@H]3O[C@H](CO)[C@@H](O)[C@H](O)[C@H]3O)C(O)CCC2(C)C1C(=O)CC1=CCOC1=O (stereo partly specified) | . | 20%[29.8 µM] | . | 0%[53.3 µM] | . | .
Cn1ncnc1[C@H]1c2n[nH]c(=O)c3cc(F)cc(c23)N[C@@H]1c1ccc(F)cc1 | . | -14% | . | 2%[53.3 µM] | . | .
N#Cc1c(-c2ccc(OCCOCCOCCNC(=O)CCCC[C@@H]3SC[C@@H]4NC(=O)N[C@@H]43)cc2)no[n+]1[O-] | . | 6%[57.5 µM] | . | . | . | .
CN(C)CCN(C)C(=O)c1ccc(NC(=O)Nc2ccc(-c3nc(N4CCOCC4)c4ccn(CC(F)(F)F)c4n3)cc2)cc1 | . | 22µM*! | . | -1%[53.3 µM] | . | .
COc1cccc(C(=O)Nc2nc3c(s2)CCCC3)c1 | 2% | 40µM* | i | -31% | i | i
CCOc1ccc(/C=C/c2nc3ccccc3n2S(=O)(=O)c2cccc(Cl)c2)cc1 | 23% | 5µM* | i | -17% | i | i
Cc1ccc(S(=O)(=O)Nc2ccccc2C(=O)Nc2ccc(-c3ccccc3)cc2)cc1 | . | 14% | . | . | . | .
CC1=C2C(=O)C=C(CO)C2C2OC(=O)C(CS(=O)(=O)O)C2C(OC(=O)Cc2ccc(O)cc2)C1 (stereo unspecified) | . | -13%[29.8 µM] | . | -9%[53.3 µM] | . | .
CC(CC1c2ccccc2CCc2ccccc21)CN(C)C (stereo unspecified) | . | 13µM* | . | 0%[53.3 µM] | . | i
CC(=O)c1cccc(NC(=O)c2cccn2-c2nnc(N3CCCCC3)s2)c1 | 2% | ? | i | 1% | i | i
Cc1cccc(NC(=O)c2c(NC(=O)C(F)(F)F)sc3c2CCCCC3)c1 | -13% | 10µM* | i | ? | i | i
Cc1[nH]c(C=C2C(=O)Nc3ccc(S(=O)(=O)Cc4c(Cl)cccc4Cl)cc32)c(C)c1C(=O)N1CCC[C@H]1CN1CCCC1 | . | 6.8µM* | . | 2%[53.3 µM] | . | .
COc1cc2c(Nc3ccc(Cl)c(Cl)c3F)ncnc2cc1OCC1C[C@@H]2CN(C)C[C@H]2C1 | . | 24µM* | . | 5%[53.3 µM] | . | .
O=c1c(O)c(-c2ccc(O)c(O)c2)oc2cc(O)ccc12 | . | 50µM*! | . | 27µM*![activator] | . | .
Cc1cc(Cl)ccc1NC(=O)Cn1nc(C)c2c(C)n(-c3ccccc3)nc2c1=O | 0% | 50µM* | i | -7% | i | i
CCN(CC)CCCNC(=O)c1ccc2c(c1)NC(=O)C(CS(=O)(=O)Cc1cccc(Br)c1)N2 (stereo unspecified) | 1% | ? | i | -13% | i | 35µM*
O=c1cc(-c2ccccc2)oc2ccccc12 | . | 100µM* | . | -15% | . | i
COc1cc(C(=O)Nc2ccccc2OCc2cc(=O)n3cc(C)sc3n2)cc(OC)c1OC | 6% | 89µM* | i | -16% | i | i
CCOc1ccc(/C=C/C(=O)Nc2sc3c(c2C(=O)OC)C(C(=O)OC)CC3)cc1 (stereo unspecified) | -1% | 10µM* | i | 1% | i | i
CCCn1c(/C=C/c2ccccc2)nc2ccccc21 | 0% | ? | i | -9% | i | i
Nc1cccc(CNC(=O)c2ccc(Oc3ccc(OCc4cccc(F)c4)cc3)nc2)c1 | . | ? | . | -15% | . | .
CCCCC/C(C=O)=C\c1ccccc1 | . | -4%[57.5 µM] | . | -9%[53.3 µM] | . | i
Cc1ccc(C)c(Cn2c(=O)n(CCCCC(=O)NCc3ccc4c(c3)OCO4)c(=O)c3ccccc32)c1 | -2% | 89µM* | i | 3% | i | i
Cc1cc(Nc2ncnc3ccc(-c4ccc(CNCCS(C)(=O)=O)o4)cc23)ccc1Oc1ccn2ncnc2c1 | . | 22µM*! | . | -3% | . | .
SMILES | GALK inh | NTMT1 inh | TSG101-PTAP inh | FH mod | B2AR arrestin ag | GALC G270D act
COc1cccc(C2CC(=O)N3CN(C4CCCCC4)CSC3=C2C#N)c1 (stereo unspecified) | 0% | 11µM* | i | -23% | i | i
Cc1ccc(-n2ncc(C(=O)NCCN3CCC(Cc4ccccc4)CC3)c2C2CCN(C(=O)OC(C)(C)C)CC2)cc1 | 1% | 89µM* | i | -22% | i | i
CC[N+](CC)(CC)CCOc1cccc(OCC[N+](CC)(CC)CC)c1OCC[N+](CC)(CC)CC | . | 8.9µM*! | . | -14%[53.3 µM] | . | i
Cc1ccc(N)cc1O | . | ? | . | 20µM* | . | i
Cc1sc2c(c1C)c(=O)n(Cc1ccccc1)c(=O)n2Cc1ccc(F)cc1 | 2% | -4% | i | 10% | i | i
Oc1ccc(NCc2ccccc2OCc2ccccc2Cl)cc1 | 1% | 45µM* | i | ? | i | i
O=C(c1cc2ccc3cccnc3c2[nH]1)N1CCN(c2cccc(Cl)c2)CC1 | 3% | -3% | i | -34% | i | i
O=C(Nc1ccccc1-c1cn2c(CN3CCNCC3)csc2n1)c1cnc2ccccc2n1 | . | 3.5µM*! | . | ? | . | .
CCOC(=O)c1nn(-c2ccccc2)c(=O)c2c(N)sc(C)c12 | . | -4% | . | . | . | .
NCCc1ccc(O)c(O)c1 | . | 32µM*! | . | ? | . | ?
Cc1cc2c(s1)c1cnn(Cc3ccc(Cl)cc3)c(=O)c1n2C | . | 89µM* | . | . | . | .
CCN1CCN(c2nc3c(S(=O)(=O)c4ccc(C)cc4)nnn3c3ccsc23)CC1 | 0% | 79µM* | i | 4% | i | i
COc1cc(OC)cc(-c2ccc3ncc4ccc(=O)n(-c5ccc(N6CCNCC6)c(C(F)(F)F)c5)c4c3c2)c1 | . | 43µM* | . | -20%[53.3 µM] | . | .
CCC1=CC2CN(C1)Cc1c([nH]c3ccccc13)[C@@](C(=O)OC)(c1cc3c(cc1OC)N(C)[C@H]1[C@@](O)(C(=O)OC)[C@H](OC(C)=O)[C@]4(CC)C=CCN5CC[C@]31[C@@H]54)C2 (stereo partly specified) | . | -1%[29.8 µM] | . | 5%[53.3 µM] | . | .
CCc1ccc(NC(=O)Cn2c(=O)c(CNc3ccccc3)cc3cc(OC)c(OC)cc32)cc1 | 8% | -21% | i | -24% | i | i
COC(=O)C1=C(C)NC(c2ncc(F)cc2F)=N[C@H]1c1ccc(F)cc1Cl | . | 15% | . | . | . | .
Nc1ncnc2n[nH]c(Nc3ccc(F)cc3)c12 | . | 50µM*! | . | 7% | . | .

Screening data from PubChem.
